The results in this text go back to PubChem BioAssay (NCI).

This is part of a sample that, as a whole, favours compounds with a hit. Of some 83,000 tested, about 20% had one in any assay.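 The endpoint reported here, percent growth, reads 100 for growth as untreated, 0 for no net growth and -100 for all cells dead.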 A number with no mark means an inactive call. The source made the active and inactive calls. Rule for the calls: active = growth percent below 10; inactive = the rest.

Among the test systems are RPMI-8226 leukemia; OVCAR-8 ovarian; OVCAR-5 ovarian; OVCAR-4 ovarian; SK-OV-3 ovarian; IGROV1 ovarian; OVCAR-3 ovarian; HS 578T breast; T-47D breast; BT-549 breast; MDA-MB-435 melanoma; SW-620 colon; MCF7 breast; HCT-116 colon; HCC-2998 colon; KM12 colon; NCI/ADR-RES ovarian; MDA-MB-468 breast.
Common to all, as to assay: NCI-60 one-dose screen, 48 h (100 = growth as untreated, 0 = no growth, -100 = all killed)
Common to all, as to conditions: 10 µM unless noted

Turning to `COc1cc2c(c(OC)c1OC)C(=O)CC(c1cccc(NC(=O)c3cccc([N+](=O)[O-])c3)c1)O2` (centres undefined), the growth in the assay on RPMI-8226 leukemia was 8.29% (active); in the assay with OVCAR-8 ovarian it was 10.2%; with OVCAR-5 ovarian, 79.3%; in the assay with OVCAR-4 ovarian it was 27.1%; in the assay with SK-OV-3 ovarian, 64.2%; in the assay on IGROV1 ovarian, 27%. Further, the growth in the assay with OVCAR-3 ovarian is 19.4%; in the assay on HS 578T breast, 25.1%; with T-47D breast, 18.6%; with BT-549 breast it was -7.24% (active); in the assay on MDA-MB-435 melanoma it was -16.8% (active); in the assay on SW-620 colon, 34.9%. Further, the growth in the assay on MCF7 breast was 12.3%; in the assay on HCT-116 colon, 16.4%; in the assay with HCC-2998 colon, 76.4%; with KM12 colon it was 2.26% (active).
Turning to `CN1CCN(c2ccc(C(=O)/C=C/c3cc(C(F)(F)F)cc(C(F)(F)F)c3)cc2)CC1`, the growth with OVCAR-8 ovarian was -93.4% (active); in the assay with OVCAR-5 ovarian, -95.8% (active); in the assay with OVCAR-4 ovarian, -23.8% (active); with SK-OV-3 ovarian it was -89.5% (active); in the assay with IGROV1 ovarian, -36.6% (active); with OVCAR-3 ovarian, -54.4% (active). For the same compound, the growth was 26.9% in the assay with HS 578T breast; -39.3% (active) with NCI/ADR-RES ovarian; -68.7% (active) in the assay on T-47D breast; -60.8% (active) with MDA-MB-435 melanoma; -44.8% (active) in the assay on SW-620 colon; -82.3% (active) with MCF7 breast. The growth with HCT-116 colon was -87.4% (active); in the assay on HCC-2998 colon it was -91% (active); in the assay on KM12 colon it was -56.8% (active); in the assay with MDA-MB-468 breast, -69.3% (active).
As for `COc1cccc(COc2ccc(NC(=O)Nc3ccc(Cl)c(C(F)(F)F)c3)cc2)c1`, the growth in the assay on RPMI-8226 leukemia is 13.5%; in the assay on OVCAR-8 ovarian it was 31.9%; with OVCAR-5 ovarian, 69.8%; in the assay with OVCAR-4 ovarian, 45.2%; in the assay with SK-OV-3 ovarian it was 35.6%; in the assay on IGROV1 ovarian, 25.8%. Moreover, the growth is 27.6% in the assay on OVCAR-3 ovarian; 26.7% with HS 578T breast; 47.1% in the assay with NCI/ADR-RES ovarian; 37.9% in the assay with BT-549 breast; 58.9% with MDA-MB-435 melanoma; 49.3% with SW-620 colon. Moreover, the growth was 24.3% in the assay with MCF7 breast; 18.8% in the assay on HCT-116 colon; 46.8% in the assay with HCC-2998 colon; 6.06% (active) with KM12 colon; 2.67% (active) with MDA-MB-468 breast.
`COCOc1cc2c(=O)c(C)c(C(=O)N[C@@H](Cc3ccccc3)C(O)C(=O)NCc3ccccc3)oc2cc1OC` (some centres undefined): the growth is 67.3% in the assay with RPMI-8226 leukemia; 2.29% (active) in the assay with OVCAR-8 ovarian; 28.2% in the assay on OVCAR-4 ovarian; 22.8% with SK-OV-3 ovarian; 57.6% with IGROV1 ovarian; 65.4% in the assay with OVCAR-3 ovarian. Also, the growth in the assay on HS 578T breast was 9.01% (active); in the assay on NCI/ADR-RES ovarian, 88%; in the assay with T-47D breast, 40.7%; with BT-549 breast it was -35.5% (active); in the assay with MDA-MB-435 melanoma, 11.2%; in the assay on SW-620 colon it was 31.1%. In addition, the growth in the assay with MCF7 breast is 17.3%; in the assay with HCT-116 colon, -10.4% (active); in the assay with HCC-2998 colon it was 57.3%; in the assay with KM12 colon, -32.6% (active); with MDA-MB-468 breast, 13.9%.
On to `O=C(NNc1nc2cc(F)ccc2n2c(CN3CC4CNCC4C3)ccc12)c1ccncn1` (centres undefined), for which the growth is 21.6% in the assay on RPMI-8226 leukemia; 13% in the assay with OVCAR-8 ovarian; 34.8% in the assay on OVCAR-5 ovarian; 28.6% in the assay with OVCAR-4 ovarian; 31.5% in the assay with SK-OV-3 ovarian; 22.1% with IGROV1 ovarian. The growth with OVCAR-3 ovarian is 43.1%; with HS 578T breast it was 45.3%; in the assay with NCI/ADR-RES ovarian it was 59.8%; in the assay on T-47D breast, 12.4%; in the assay on MDA-MB-435 melanoma, 32.1%; in the assay on SW-620 colon it was 31.3%. The growth was 14.7% in the assay with MCF7 breast; 14.7% in the assay on HCT-116 colon; 56.7% in the assay on HCC-2998 colon; 27.9% in the assay with KM12 colon; -3.86% (active) in the assay with MDA-MB-468 breast.
Regarding `O=C1N/C(=N\c2nccs2)S/C1=C\C=C/c1ccccc1`, the growth with RPMI-8226 leukemia is 39.4%; with OVCAR-8 ovarian, 13.7%; in the assay on OVCAR-4 ovarian it was 44.5%; in the assay with SK-OV-3 ovarian it was 77.7%; with IGROV1 ovarian, 30.3%; with OVCAR-3 ovarian, 50.7%. Moreover, the growth in the assay with HS 578T breast is 85.2%; in the assay with NCI/ADR-RES ovarian it was 37.4%; with T-47D breast, 32.7%; with MDA-MB-435 melanoma, 44.5%; in the assay with SW-620 colon, 41%; in the assay with MCF7 breast it was 16.1%. The growth with HCT-116 colon was 12.1%; in the assay with HCC-2998 colon, 75.7%; in the assay on KM12 colon, 38%; in the assay on MDA-MB-468 breast, 44.2%.
Turning to `CC(=O)NNc1ccc2nnc(-c3ccccc3)n2n1`, the growth is 100% in the assay on OVCAR-8 ovarian; 113% with OVCAR-5 ovarian; 109% in the assay on OVCAR-4 ovarian; 110% in the assay with SK-OV-3 ovarian; 108% in the assay on IGROV1 ovarian; 95.4% in the assay on OVCAR-3 ovarian. Further, the growth was 100% in the assay with HS 578T breast; 104% in the assay with NCI/ADR-RES ovarian; 105% with T-47D breast; 103% with MDA-MB-435 melanoma; 90.6% in the assay on SW-620 colon; 94.8% in the assay on MCF7 breast. The growth in the assay with HCT-116 colon is 107%; with HCC-2998 colon, 100%; in the assay on KM12 colon it was 104%; in the assay on MDA-MB-468 breast it was 101%.
Regarding `COc1ccc(C(=O)/C=C/c2ccccc2Br)cc1S(N)(=O)=O`, the growth in the assay with RPMI-8226 leukemia is -9.4% (active); with OVCAR-8 ovarian, -64.5% (active); in the assay on OVCAR-5 ovarian, -6.5% (active); in the assay with OVCAR-4 ovarian, 35.2%; in the assay on SK-OV-3 ovarian, 69.8%; in the assay with IGROV1 ovarian, 38.5%. For the same compound, the growth in the assay with OVCAR-3 ovarian is -56.5% (active); in the assay with HS 578T breast, 47%; with NCI/ADR-RES ovarian, 16.1%; in the assay on T-47D breast it was -5.31% (active); with MDA-MB-435 melanoma it was 23.4%; with SW-620 colon it was -45.7% (active). For the same compound, the growth in the assay with MCF7 breast was -70.5% (active); with HCT-116 colon, -97% (active); with HCC-2998 colon it was -65.6% (active); with KM12 colon, -71% (active); in the assay on MDA-MB-468 breast it was -60.3% (active).
`O=C(NNc1nc2cc(F)ccc2n2c(C(=O)N3CCN(C4CC4)CC3)ccc12)c1ncccn1`: the growth in the assay with RPMI-8226 leukemia was 25.1%; in the assay on OVCAR-8 ovarian it was 22.1%; in the assay with OVCAR-5 ovarian it was 38.4%; in the assay with OVCAR-4 ovarian it was 29.5%; in the assay with SK-OV-3 ovarian it was 22.1%; in the assay on IGROV1 ovarian it was 30.4%. Also, the growth with OVCAR-3 ovarian is 57.7%; in the assay with HS 578T breast, 66.5%; with NCI/ADR-RES ovarian, 16.6%; in the assay on T-47D breast, 27.3%; in the assay on MDA-MB-435 melanoma, 41.2%; in the assay with SW-620 colon, 34.6%. The growth in the assay on MCF7 breast was 15.3%; with HCT-116 colon it was 20.5%; in the assay with HCC-2998 colon, 63.8%; in the assay on KM12 colon, 35.7%; in the assay on MDA-MB-468 breast it was 14.1%.
